High-throughput results from PubChem.
Pf growth 48h: inhibits P. falciparum growth in the first generation, 48 h; P. falciparum luciferase growth in erythrocytes, 48 h; Potency, µM (doses to about 28.7 µM), for inactives: at the highest dose activity change, negative = inhibition, most hits filed as inhibitors; 5.9% of 310,000 active; also: potency is read from the fitted curve at half-maximal effect; % is scaled to controls: 0 for no effect and ±100 for the full control effect
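Compounds are pin-transferred into medium, infected erythrocytes (2% hematocrit, 0.1% parasitemia final) are added, and plates sit one parasite generation at 37 C in 5% CO2. Detection reagent is then added and luminescence measured.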
SARS PLP yeast: blocks SARS-CoV papain-like protease in a yeast assay; AID 485353; Potency, µM (highest dose often 32.9 µM), for inactives: at the top dose activity, positive = growth rescue, hits mostly activators; 0.19% of 330,000 active; S. cerevisiae expressing SARS-CoV PLpro, growth rescue; calls by dose curve; also: potency is read from the fitted curve at half-maximal effect; 0% is about no effect; nearly all actives have a fitted effect of over 55% in size
HCMV antiviral: human cytomegalovirus inhibition; HFF cells, HCMV-luciferase reporter, 72 h; hits give low values; activity change, negative = inhibition, % at 57.5 µM; 4.5% of 410,000 active; in the data active = activity change below about -60%; inconclusive = no clear call, values can overlap the other calls; inactive = above about -39%; also: % is scaled to controls: 0 for no effect and ±100 for the full control effect
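Two compound doses tested in HFFs infected with HCMV-luciferase, MOI 1 PFU/cell, 72 h at 37C. Lysate luminescence read with OneGlo; data normalized against buffer-only and 10uM Salinomycin inhibitor controls.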
Pf growth 96h: P. falciparum growth inhibition at 96 hour, primary screen for plastid delayed-death inhibitors; P. falciparum luciferase reporter growth, 96 h; Potency, µM (top dose mostly 28.7 µM), for the others: top-dose activity change, negative = inhibition, actives largely listed as inhibitors; 6.9% of 320,000 active; also: potency is read from the fitted curve at half-maximal effect; % is scaled to controls: 0 for no effect and ±100 for the full control effect
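96 h incubation, 37 C, 5% CO2, of luciferase-reporter P. falciparum-infected RBCs (2% hematocrit, 0.05% parasitemia final) with test compounds; endpoint luminescence.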
Sm TGR block: inhibitors of Schistosoma mansoni thioredoxin glutathione reductase; Q962Y6; purified TGR, DTNB reduction, TNB absorbance 405 nm; Potency, µM (series often up to 114 µM), for inactives: at the highest dose activity change, negative = inhibition, most hits filed as inhibitors; 3% of 360,000 active; also: potency is read from the fitted curve at half-maximal effect; % is scaled to controls: 0 for no effect and ±100 for the full control effect; nearly all actives have a fitted effect of over 60% in size
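TGR 20 nM + NADPH 100 uM (dispensed conc.), cpd preinc 15 min RT; start with NADPH (500 uM addition) then DTNB (15 mM addition). Kinetic TNB absorbance, 405 nm filter. Four-parameter Hill fit across titration.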
HCV inhibitor: HCV inhibition; Huh7.5.1 HCVcc-Cre infection, luciferase reporter, 44 h; AID 651820; Potency, µM (titrated, usually from 41.8 µM), inactives show top-dose activity change, negative = inhibition, hits mostly inhibitors; 3.4% of 340,000 active; also: potency is read from the fitted curve at half-maximal effect; % is scaled to controls: 0 for no effect and ±100 for the full control effect
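HCVcc-Cre virus at an moi near 0.5 was added right after compound to cells cultured 4 h from seeding (1,000 cells/well). Luciferase activity was determined 44 h later, 15 min after substrate addition at RT.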
Active calls of the source: *; ? = inconclusive; . = no result given; [ ] = dose if it differs, or a comment. The list is not random: actives were taken first. Their share in the collection is about 15%. Unless noted, calls follow the shape of the dose curve; as a rule, active = well fitted curve in the direction sought with a large enough effect; inconclusive = small, poorly fitted or top-dose-only effect, or another doubt; inactive = no such curve, though single readings can be large; an effect the other way counts as inactive or inconclusive.

SMILES	Pf growth 48h	SARS PLP yeast	HCMV antiviral	Pf growth 96h	Sm TGR block	HCV inhibitor
O=C1c2ccc(-c3nc4ccccc4o3)cc2C(=O)N1Cc1ccccc1	.	.	-105.1*	.	.	-11.1%
COc1ccc(N2C(=O)CSC23C(=O)Nc2ccccc23)cc1OC (configuration not stated)	-1.0%	-0.7%	45.3	.	5.5%	20.0%
CC(C)C1Cc2c(sc3c2c(=O)n(-c2ccccc2)c2n[nH]c(=S)n32)CO1 (configuration not stated)	-11.5%	-2.9%	0.0	-8.5%	-33.5%	13.7%
COC/C=C/C1=CC2=CC(=O)C(C)(OC(=O)c3cnc4ccccc4n3)C(=O)C2=CN1CCN1CCOCC1 (configuration not stated)	?	-1.5%	-16.9	9.28µM*	14.1µM*	-0.9%
CCc1cccc(NC(=O)C(Cc2ccccc2)NS(=O)(=O)c2ccc3c(c2)c(=O)n(C)c(=O)n3C)c1 (configuration not stated)	.	.	-6.2	.	-3.4%	.
CC(C)(C)n1ncc2c(=O)n(CC(=O)NCc3ccc(F)cc3)cnc21	281.0%	?	3.6	13.1µM*	5.5%	-15.4%
O=S(=O)(NCCC1=CCCCC1)c1cccc2nsnc12	3.7µM*	4.9%	-27.2	57.2%	0.4%	3.7%
CNc1ccc(Br)cc(C(=O)/C=C/c2cccc(OC)c2OC)c1=O	?	-22.1%	-91.7*	?	7.08µM*	?
CCOC(=O)c1c(C)[nH]c(C)c1S(=O)(=O)N(C)CC(=O)NCc1cccc(C)c1	?	2.6%	-17.2	5.86µM*	-0.9%	11.4%
O=C1/C(=C/c2cccs2)SC(=S)N1N1CCOCC1	103.5%	-0.4%	?	101.4%	?	-14.6%
c1ccc(-n2ncc3c(NCCN4CCCCC4)ncnc32)cc1	122.2%	-1.8%	17.4	392.9%	50.1µM*	9.0%
COc1ccc(CNC(=O)COC(=O)c2cc(C)nc3ccccc23)cc1	.	-2.3%	40.3	.	.	-1.4%
O=C(O)Cc1ccc(NC(=O)Nc2ccc3c(c2)OCO3)cc1	41.2%	8.7%	49.1	120.3%	4.4%	13.7%
COc1cccc(CSc2nc3n(n2)C(CC(C)C)C(C(=O)Nc2ccccc2C)=C(C)N3)c1 (configuration not stated)	.	.	-1.3	.	3.9%	.
COc1ccc(OC(C)C(=O)N(C)Cc2nc(-c3cccc(C)c3)no2)cc1 (configuration not stated)	1.0%	3.7%	?	5.8%	2.7%	?
COc1ccc(CN2C(=O)CC(=O)NC2=O)cc1	1.3%	-0.2%	25.8	4.15µM*	?	22.9%
CCCn1nc(C(=O)Nc2nc3ccccc3[nH]2)c2ccccc2c1=O	14.7µM*	-4.1%	-16.5	?	-0.7%	?
COc1cccc(NC(=O)c2cc(-c3ccc(C)o3)nc3ccccc23)c1	?	-4.5%	29.2	-42.0%	35.5µM*	?
CCOC(=O)/C(=N/Nc1ccccc1)c1csc(Nc2ccccc2)n1	.	-6.4%	-30.9	?	4.8%	?
O=S(=O)(c1ccc2ccccc2c1)n1nc(-c2ccco2)nc1NCc1cccc(Cl)c1	.	.	-3.0	.	-4.7%	.
CN(C(=O)C1CCC(=O)N(Cc2ccccc2F)C1)C1CCOCC1 (configuration not stated)	5.9%	14.1%	38.8	?	-21.5%	.
CCn1c(NCc2cc(Br)ccc2NS(=O)(=O)c2ccc(C)cc2)nc2ccccc21	?	0.1%	-12.4	4.65µM*	3.8%	10µM*
CN(C)CCCN(C(=O)c1ccc2c(c1)CCCC2)c1nc2cc3c(cc2s1)OCO3	11.7µM*	-4.7%	?	2.33µM*	0.9%	?
CCC(C)N1C(=O)/C(=C\c2cnc(N(C)C)nc2)C(=O)NC1=S (configuration not stated)	-7.4%	1.3%	-39.2	-27.5%	10µM*	14.7%
Cn1ccs/c1=N\C(=O)Nc1cccc(C(F)(F)F)c1	37.3%	-3.6%	-6.1	0.0%	-0.8%	-8.0%
SMILES	Pf growth 48h	SARS PLP yeast	HCMV antiviral	Pf growth 96h	Sm TGR block	HCV inhibitor
COc1ccc(-c2noc(CN(C(=O)COc3cc(C)c(Br)c(C)c3)C(C)C)n2)cc1	.	.	?	.	7.8%	.
COc1ccc(C2SCC(=O)Nc3c2c(C)nn3-c2ccccc2)cc1OC (configuration not stated)	-2.0%	-2.9%	15.9	14.4%	-28.8%	14.4%
CC(CNC(=O)c1ccc2c(c1)nc1n2CCCCC1)c1ccccc1 (configuration not stated)	.	.	-21.6	.	0.9%	.
O=C(Nc1cccc2ncccc12)c1cc([N+](=O)[O-])ccc1Cl	5.3%[0.00184 µM]	-1.2%	-87.9*	11.7µM*	0.0%	8.91µM*
Cc1ccc(S(=O)(=O)N2CCC[C@H]2C(=O)OC(C)C(=O)Nc2ncc(Cl)cc2Cl)cc1 (some centres not stated)	3.1%	23.8%	28.6	33.1%	-4.0%	-10.1%
Cc1cc(C)c2nc(SCC(=O)NCCC3=CCCCC3)cc(C)c2c1	?	11.4%	21.9	?	4.1%	22.0%
COc1cc(OC)cc(OC(=O)C2CCN(C(=O)c3ccc(Cl)cc3)CC2)c1	?	4.4%	0.0	24.3%	-7.3%	6.2%
COc1cc(CCC(=O)OCC(=O)Nc2cc(S(=O)(=O)N3CCOCC3)ccc2Cl)cc(OC)c1OC	.	.	-22.1	.	.	23.5%
O=C(C1CC1)N(Cc1ccco1)c1nc(-c2ccccc2)cs1	?	-6.7%	4.5	?	31.6µM*	?
CC(=O)N1CCN(c2c(F)c(F)c(C(F)(F)F)c(F)c2F)CC1	11.1%	0.1%	-60.6*	-11.3%	18.4%[57.1 µM]	-10.7%
Cc1oc(S(=O)(=O)N2CCCCC2)cc1NC(=O)Nc1ccccc1	0.5%	0.0%	16.8	?	10µM*	22.5%
O=C(NC(=S)Nc1ccc(S(=O)(=O)Nc2nccs2)cc1)c1cccnc1	-1.7%	2.8%	-24.3	69.3%	12.6µM*	12.5%
CCC(CC)C(=O)N(C)c1c(C)nc2c(OCC(=O)N(C)C)cccn12	.	.	-12.4	.	.	.
CSc1ccc(CN2C(=O)C(C)ON=C2c2ccccc2F)cc1 (configuration not stated)	.	.	-98.5*	.	.	.
C[N+]1=C2CCCCCN2C(O)(c2ccccc2)C1 (configuration not stated)	16.3%	2.2%	3.1	8.28µM*	-18.4%	26.7%
CCc1cc(C(=O)Nc2c(C)nn(Cc3ccc(C)cc3)c2C)no1	.	.	-14.0	.	1.0%	.
OCC#Cc1ncc(C(F)(F)F)cc1Cl	-4.9%	-5.6%	7.5	0.0%	44.7µM*	?
CC(C)=NNc1nc(-c2ccc([N+](=O)[O-])cc2)cs1	-20.4%	-2.6%	?	-12.4%	-32.1%	-5.4%
Cc1ccc(C)c(OCCOCCn2c(-c3ccc(Br)cc3)nc3ccccc3c2=O)c1C	.	.	16.3	.	-0.9%	.
CCN(CC(=O)Nc1ccc2c(c1)OCCO2)S(=O)(=O)c1ccc(F)cc1	1.2%	2.7%	19.3	-24.3%	-9.0%	-11.0%
